Assay outcomes (PubChem)
RORgamma inh: qHTS for inhibitors of ROR gamma transcriptional activity | Nuclear receptor ROR-gamma (Mus musculus), P51450 | Drosophila S2 Gal4-RORgamma UAS-luciferase reporter, 20 h | Potency, µM (doses to about 53.6 µM), for the others: at the highest dose activity change, negative = inhibition, actives largely listed as inhibitors | actives 5.4% (n = 310,000); active = well fitted curve in the direction sought with a large enough effect; inconclusive = small, poorly fitted or top-dose-only effect, or another doubt; inactive = no such curve, though single readings can be large; an effect the other way counts as inactive or inconclusive; also: potency is read from the fitted curve at half-maximal effect; % is scaled to controls: 0 for no effect and ±100 for the full control effect; nearly all actives have a fitted effect of over 60% in size
Target sequence (P51450 whole entry, looked up, the tested form may be a part): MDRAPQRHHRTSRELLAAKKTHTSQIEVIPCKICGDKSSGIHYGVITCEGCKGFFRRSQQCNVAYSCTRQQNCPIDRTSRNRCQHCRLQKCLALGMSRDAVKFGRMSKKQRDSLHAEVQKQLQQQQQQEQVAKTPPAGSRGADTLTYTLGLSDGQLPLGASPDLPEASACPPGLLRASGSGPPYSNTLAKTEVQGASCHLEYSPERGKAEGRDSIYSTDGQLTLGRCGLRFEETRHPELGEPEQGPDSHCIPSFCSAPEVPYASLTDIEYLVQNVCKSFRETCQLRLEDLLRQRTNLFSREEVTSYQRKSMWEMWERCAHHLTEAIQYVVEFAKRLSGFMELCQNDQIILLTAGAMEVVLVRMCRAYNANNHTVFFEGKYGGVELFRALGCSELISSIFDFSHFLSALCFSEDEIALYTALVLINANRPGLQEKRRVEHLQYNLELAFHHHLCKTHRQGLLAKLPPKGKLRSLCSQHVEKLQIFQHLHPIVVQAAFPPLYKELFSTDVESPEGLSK
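Schneider cells (Drosophila), stable Gal4 DBD–ROR gamma + UAS-luc; 1 hr cmpd preincubation; Cu2+ induction 700 uM final; 20 hr ambient; luminescence.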
Coupling enz: qHTS Assay for Inhibitors of Fructose-1,6-bisphosphate Aldolase from Giardia Lamblia: Coupling assay counterscreen | AID 2472, 2010 | activity change, negative = inhibition, % at 58.2 µM, hits read low | actives 0.67% (n = 290,000) | coupling enzyme system counterscreen, AmpLite Red fluorescence; in the data active = activity change below about -30%; also: % is scaled to controls: 0 for no effect and ±100 for the full control effect
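First, compound is pin-transferred into glyceraldehyde-3-phosphate coupling-enzyme reagent at 57.5 uM final and held 10 min at RT. Next, substrate, coupling system and AmpLite Red are added. After 20 min RT, fluorescence (525/598 nm) is read.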
VP16 counter: VP16 counterscreen qHTS for inhibitors of ROR gamma transcriptional activity; Drosophila S2 Gal4-VP16 UAS-luciferase, luminescence, 20 h; Potency, µM (top dose mostly 53.6 µM), without a hit: top-dose activity, negative = inhibition, actives largely listed as inhibitors; actives 3.5% (n = 310,000); AID 2546, 2010; active = well fitted curve in the direction sought with a large enough effect; inconclusive = small, poorly fitted or top-dose-only effect, or another doubt; inactive = no such curve, though single readings can be large; an effect the other way counts as inactive or inconclusive;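 also: Gal4-VP16 expression switched on by copper sulfate through the metallothionein promoter; potency is read from the fitted curve at half-maximal effect; % is scaled to controls: 0 for no effect and ±100 for the full control effect; nearly all actives have a fitted effect of over 50% in size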
TSHR antag: Antagonists of the Thyroid Stimulating Hormone Receptor: HTS campaign. Thyrotropin receptor (Homo sapiens), P16473. actives 0.2% (n = 330,000). activity change, negative = inhibition, % at 11.5 µM. TSHR-expressing cells, TSH-stimulated cAMP HTRF, 2 h; hits give low values;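 active = activity change below a set negative limit, meaning inhibition stronger than a set level, cut at about -70% in these data; inconclusive = activity change between two set negative limits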; also: % is scaled to controls: 0 for no effect and ±100 for the full control effect
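Read-out is FRET at 665 nm (cryptate excitation 337 nm) from a cryptate-tagged anti-cAMP antibody, competed by cell cAMP against cAMP-d2. Compounds are tested on freshly harvested TSHR cells challenged with 4nM TSH (EC80) for 2 hours at 37 deg C.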
ELG1 DNA repair: qHTS screen for small molecules that inhibit ELG1-dependent DNA repair in human embryonic kidney (HEK293T) cells expressing luciferase-tagged ELG1; AID 504467, 2011; HEK293T ELG1-luciferase reporter, luminescence, 16 h; DNA damage induced by 5-fluorouridine; Potency, µM (series often up to 46.1 µM), without a hit: at the top dose activity change, negative = inhibition, hits mostly inhibitors; actives 2.3% (n = 330,000); active = well fitted curve in the direction sought with a large enough effect; inconclusive = small, poorly fitted or top-dose-only effect, or another doubt; inactive = no such curve, though single readings can be large; an effect the other way counts as inactive or inconclusive; also: potency is read from the fitted curve at half-maximal effect; % is scaled to controls: 0 for no effect and ±100 for the full control effect; nearly all actives have a fitted effect of over 55% in size
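Luminescence from the luciferase reporter, measured 30 min after ONE-Glo reagent at room temperature, was the read-out. Beforehand, 2,000 cells per well were exposed for 16 hr at 37 °C to 5-fluorouridine together with compound or vehicle.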
Casp1 catalase: Concentration-Response Counterscreen for Redox Active Inhibitors of Caspase-1: Catalase | shares compounds with Coupling enz | caspase-1 Ac-WEHD-AFC fluorescence rate, catalase buffer | Potency, µM (titrated, usually from 57.5 µM), for inactives: at the top dose activity change, negative = inhibition, usual class: inhibitors | 30 tested, under 10 active
Target sequence (P29466 120-297 limits assumed): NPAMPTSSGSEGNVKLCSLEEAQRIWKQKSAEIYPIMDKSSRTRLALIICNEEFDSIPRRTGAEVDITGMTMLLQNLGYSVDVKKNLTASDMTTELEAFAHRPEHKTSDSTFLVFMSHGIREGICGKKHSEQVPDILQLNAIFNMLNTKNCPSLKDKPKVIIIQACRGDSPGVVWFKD
Target sequence (P29466 317-404 limits assumed): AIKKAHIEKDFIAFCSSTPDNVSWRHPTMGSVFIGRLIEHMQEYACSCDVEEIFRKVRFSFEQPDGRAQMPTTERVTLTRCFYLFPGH
CASP1 inh CRC: Confirmation Concentration-Response Assay for Allosteric/Competitive Inhibitors of Caspase-1. shares compounds with Coupling enz. purified caspase-1, fluorogenic substrate cleavage. Potency, µM (highest dose often 57.5 µM), for inactives: at the top dose activity change, negative = inhibition, usual class: inhibitors. actives 20% (n = 60). AID 896, 2007
Casp7 confirm: Confirmation Concentration-Response Assay for Allosteric/Competitive Inhibitors of Caspase-7 | shares compounds with Coupling enz | recombinant caspase-7, fluorogenic substrate cleavage | Potency, µM (highest dose often 57.5 µM), for the others: at the highest dose activity change, negative = inhibition, hits mostly inhibitors | 60 tested, under 10 active | AID 897, 2007; active = well fitted inhibition curve with a large enough effect in the main read-out, with a control signal flat, not every such curve was filed as active; inconclusive = small, poorly fitted or top-dose-only effect, or a change in a side signal; inactive = no such curve, though single readings can be large or run the other way
CASP7 redox cys: Concentration-Response Counterscreen for Redox Active Inhibitors of Caspase-7: Cysteine; shares compounds with Coupling enz; 60 tested, under 10 active; Potency, µM (highest dose often 57.5 µM), inactives show top-dose activity change, negative = inhibition, usual class: inhibitors; caspase-7 enzyme with cysteine, fluorogenic substrate, redox counterscreen
Casp7 catalase: Concentration-Response Counterscreen for Redox Active Inhibitors of Caspase-7: Catalase; 30 tested, under 10 active; Caspase-7 Ac-DEVD-AFC fluorescence rate, catalase buffer; AID 909, 2007; Potency, µM (top dose mostly 57.5 µM), for the others: top-dose activity, negative = inhibition, hits mostly inhibitors; shares compounds with Coupling enz
Casp1 cysteine: Concentration-Response Counterscreen for Redox Active Inhibitors of Caspase-1: Cysteine; 60 tested, under 10 active; shares compounds with Coupling enz; AID 929, 2007; recombinant caspase-1, fluorogenic substrate, cysteine buffer; Potency, µM (titrated, usually from 57.5 µM), inactives show top-dose activity change, negative = inhibition, usual class: inhibitors
* marks the source's active call; other numbers are inactive results; ? = inconclusive; . = no result shown; ! = repeats disagree; [ ] = remark or other dose. Rows were chosen to be rich in hits. Some 8% of all compounds tested hit in one or more screens of this group. Unless noted, calls follow the shape of the dose curve; as a rule, active = well fitted inhibition curve with a large enough effect in the main read-out, with a control signal flat; inconclusive = small, poorly fitted or top-dose-only effect, or a change in a side signal; inactive = no such curve, though single readings can be large or run the other way.

SMILES	RORgamma inh	Coupling enz	VP16 counter	TSHR antag	ELG1 DNA repair	others
COc1ccc(/C=C/C(O)=C(\C#N)c2nnc(N3CCOCC3)n2-c2ccccc2)cc1OC	?	3	-3%	1	5%
COc1ccc(C(C(=O)Nc2ccc(C(C)C)cc2)N(C)C(=O)c2ccc(=O)[nH]c2)cc1 (stereo unspecified)	18µM*	0	-2%	-10	-18%
Nc1ccc(O)c(C(=O)O)c1	-1%[10 µM]	-46*	4%	.	.	CASP1 inh CRC=-18%;Casp7 confirm=-35%;CASP7 redox cys=-36%;Casp1 cysteine=-2%
CCOc1ccccc1NC(=O)CCc1c(C)nn(-c2ccc(N3CCCCC3)nn2)c1C	0%	-6	-14%	7	?
CC(=O)c1cccc2c(O)c(C3=Nc4ccccc4C3=O)[nH]c12	-30%	-48*	?	1	?
CC(Oc1ccc(F)cc1)C(=O)Nc1ccccc1C(=O)N1CCCCC1 (stereo unspecified)	.	.	.	11	-31%
O=C1C(SCCO)=C(SCCO)C(=O)c2ccccc21	0.63µM*	-56*	0.79µM*	-86*!	?	CASP1 inh CRC=-44%;Casp7 confirm=-18%;CASP7 redox cys=-14%;Casp1 cysteine=-8%
CN(C(=O)c1cccc(NC(=O)Cc2cccc([N+](=O)[O-])c2)c1)C1CC1	.	.	.	-9	-27%
S=c1[nH]nc(-c2ccccc2)n1Cc1ccccc1	2.5µM*	4	14µM*	-12	-17%
CC(C)Sc1nc(SCC(=O)NCc2ccco2)c2c3c(sc2n1)COC(C)(C)C3	14%	-2	-4%	-8	2.3µM*
Cc1ccc(NC(=O)Cc2nn(C)c(=O)c3ccccc23)cc1F	-19%	1	11µM*	-18	?
Cc1ccc(CNc2ccc(O)cc2)cc1	?	-46*	?	-7	?	CASP1 inh CRC=-13%;Casp7 confirm=-5%;CASP7 redox cys=-9%;Casp1 cysteine=3%
CCCN1CCCC(c2cccc(S(C)(=O)=O)c2)C1 (stereo unspecified)	14%	-7	-4%	.	.
COc1ccc(C(=O)Nc2ccccc2N2CCOCC2)cc1S(=O)(=O)N1CCOCC1	.	.	.	1	-13%
Cc1ccc(-n2c(=S)[nH]c3sc4c(c3c2=O)CCC4)cc1	1.1µM*	6	3.5µM*	43	0%
O=C(Nc1ccccc1)c1ccc2ccccc2n1	-16%	1	-19%	-10	?
Cc1cc(C(=O)Nc2ccccn2)cs1	11µM*	-5	?	4	?
CC(=O)[C@@H]1[C@@H]2C(=O)N(c3ccc(F)c(Cl)c3)C(=O)[C@@H]2C2c3ccccc3C=CN21 (stereo partly specified)	1%	-2	-6%	-3	-5%	Casp1 catalase=?;CASP1 inh CRC=-76%;Casp7 confirm=-34%;CASP7 redox cys=-3%;Casp7 catalase=-25%;Casp1 cysteine=?
COc1ccc(NC(=O)CSc2nc3ccc(Nc4nc(N5CCOCC5)nc(N5CCOCC5)n4)cc3s2)cc1	?	.	?	-4	2.3µM*
O=C(O)c1cc(O)c2c(c1)C(=O)c1cccc(O)c1C2=O	?	-8	?	-8	4%	Casp1 catalase=?;CASP1 inh CRC=?;Casp7 confirm=-1%;CASP7 redox cys=1%;Casp7 catalase=-16%;Casp1 cysteine=?
CCCCOc1ccc(C(=O)C(CN2CCOCC2)c2ccccc2)cc1 (stereo unspecified)	?	-1	?	-15	?
CC(C)(C)OC(=O)C[C@@H]1C/C=C\C[C@H](CC(=O)N[C@H](CO)Cc2ccccc2)C(=O)N[C@@H](Cc2c[nH]c3ccccc23)COC1=O	.	.	.	-20	-28%
CC(=O)n1nc(-c2ccco2)nc1SCc1ccccc1	-9%	1	27%	0	?	CASP1 inh CRC=-3%;Casp7 confirm=2%;CASP7 redox cys=-1%;Casp1 cysteine=8%
CN1CC(=O)N(C)c2ncn(Cc3ccccc3)c2C1=O	4.5µM*	0	-8%[0.365 µM]	21	9%
Cc1ccc(/C=N/Nc2cc(C)nc(NCc3ccccc3)n2)cc1	20µM*	-8	?	3	-29%
SMILES	RORgamma inh	Coupling enz	VP16 counter	TSHR antag	ELG1 DNA repair	others
COc1cccc(CN(C)C(=O)c2cc(S(=O)(=O)NCc3ccccc3)ccc2C)c1OC	.	.	.	7	?
Cn1ncc(Cl)c1C(=O)N/N=C/c1ccccn1	1%	-53*	-1%	41	-12%
COc1cccc(C(=O)NNS(=O)(=O)c2ccc(C)cc2)c1	-35%	2	-1%	8	-2%
Cc1cccc(C=Nc2ccc3c4c(cccc24)CC3)c1O	-38%	-7	-4%	5	?
O=C(NCCSCc1ccco1)Nc1ccc(Cl)cc1	?	6	?	.	.
COc1cc(C)c(NC(=O)C(=S)NCCc2ccccc2)cc1C	34%	4	7%	-15	1%
COc1cc2c(C=O)c3c4c(cc(OC)c(OC)c4c2cc1OC)CCN3C	-29%	-34*	-12%	.	.	CASP1 inh CRC=13µM*;Casp7 confirm=?;CASP7 redox cys=-9%;Casp1 cysteine=?
